We go through 52 compounds from PubChem BioAssay AID1671190 (National Center for Advancing Translational Sciences (NCATS), 2021).

Hit rate of the full screen: of about 580,000 compounds, about 6,100 (1.1%) were called active. Not shown: some 15% with an inconclusive outcome. The call rests on the fitted dose curve; in most records, active means well fitted inhibition curve with a large enough effect; inconclusive means small, poorly fitted or top-dose-only effect, or another doubt; inactive means no such curve, though single readings can be large or run the other way. The entries come from a sample that favours actives as a whole. Entries that show only a call come without a potency.
Potency means the concentration at half of the fitted maximal effect.

Sequence of Polyunsaturated fatty acid lipoxygenase ALOX12 (Homo sapiens) (P18054 whole entry, looked up): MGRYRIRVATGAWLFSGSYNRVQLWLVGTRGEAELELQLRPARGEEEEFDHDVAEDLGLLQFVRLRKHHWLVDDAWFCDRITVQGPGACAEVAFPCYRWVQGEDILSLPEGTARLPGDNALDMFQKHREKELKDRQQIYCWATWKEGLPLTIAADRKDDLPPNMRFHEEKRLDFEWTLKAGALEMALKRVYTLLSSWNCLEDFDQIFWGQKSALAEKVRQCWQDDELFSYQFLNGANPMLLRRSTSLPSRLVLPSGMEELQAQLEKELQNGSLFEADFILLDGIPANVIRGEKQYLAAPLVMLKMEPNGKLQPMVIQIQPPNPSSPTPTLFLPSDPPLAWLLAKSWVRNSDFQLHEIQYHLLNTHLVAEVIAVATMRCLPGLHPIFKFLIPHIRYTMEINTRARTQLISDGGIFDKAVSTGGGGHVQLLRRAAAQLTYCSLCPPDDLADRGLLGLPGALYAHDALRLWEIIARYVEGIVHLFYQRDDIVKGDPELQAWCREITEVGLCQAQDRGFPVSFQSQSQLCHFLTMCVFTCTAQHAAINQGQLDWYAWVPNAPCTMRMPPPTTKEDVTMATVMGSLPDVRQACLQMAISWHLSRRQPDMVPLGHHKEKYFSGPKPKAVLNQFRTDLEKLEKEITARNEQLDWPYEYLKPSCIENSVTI

The experiment concerns the target Polyunsaturated fatty acid lipoxygenase ALOX12 (Homo sapiens) (UniProt P18054). Nature of the experiment: Primary qHTS assay for inhibitors of human arachidonate 12S-lipoxygenase (ALOX12): Round 2. Particulars: purified 12hLO, xylenol orange hydroperoxide absorbance; series mostly up to 108 µM. An excerpt:
Assay Provider: Theodore R. Holman Ph.D. University of California, Santa Cruz, California Human lipoxygenase 12hLO is a member of the closely related lipoxygenase family of enzymes which catalyze the site-specific oxidation of arachidonic acid to various hormone precursor molecules and as such is a candidate for drug development in a variety of disease areas, such as cancer and inflammation. Inhibition of 12hLO activity was screened by utilizing arachidonic acid as a substrate. The extent of hydroperoxide product formation was measured by a secondary chromogenic reaction in which xylenol orange (XO, Sigma-Aldrich, cat. number 39,818-7) reacts with the ferric ions produced from the reaction between the hydroperoxide and ferrous ions. The Fe (III)-XO complex is characterized with red-shifted absorbance at 560 nm. A purified preparation of human 12hLO was supplied by Dr. Holman laboratory, University of California, Santa Cruz.
PROTOCOL TABLE SEQUENCE No. (e.g., 1, 2, 3, etc.); […] (e.g., Cells, Incubation, Reagent, etc.); VALUE; DESCRIPTION 1; Enzyme; 3 uL; 150 nM 12hLO enzyme solution dispensed in 1536-well Greiner black, clear bottom plates. 2; Compound; 23 nL; compounds and controls were added. 3; Incubate; 15 min; room temperature. 4; Substrate; 1 uL; 40 uM arachidonic acid (final concentration). 5; Incubate; 30 min; room temperature. 6; Reagent; 4 uL; Fe-XO solution was added to each well. 7; Incubation; 30 min; room temperature 8; Detector; absorbance; Read 1 at 405 nm absorbance using ViewLux (Perkin-Elmer) CCD imager. 9; Detector; absorbance; Read 2 at 573 nm absorbance using ViewLux (Perkin-Elmer) CCD imager. NOTES (numbers refer to sequence above) 1; 150 nM 12hLO (final concentration) in buffer solution (25 mM Hepes, 0.01% Triton X-100, pH 7.0) was dispensed in columns 1, 2, 5-48. Column 1 is neutral (100% activity). Buffer only was dispensed in columns 3 and 4 as no enzyme negative controls. The plates were covered with metal lids with gas-exchange holes. 2; Compounds were pin transferred via a Kalypsys Pin Tool (Wako USA) in column 5-48. Control compound was transferred in column 2, titration of nordihydroguaiaretic acid (NDGA, Sigma-Aldrich, N5023) with top concentration of 20 mM in DMSO then 1:3 dilution in duplicate. Dilution factor of 23 nL into 4 uL final assay volume. 3; Covered assay plates were incubated for 15 min at room temperature. 4; Substrate was added to start the reaction; 40 uM arachidonic acid (Sigma-Aldrich, St. Louis, MO) was dispensed throughout the plate. 6; Chromogenic detection reagent solution (divalent iron/xylenol orange, Fe-XO) was added to each well: 200 uM xylenol orange, 300 uM ferrous ammonium sulfate prepared freshly in 50 mM sulfuric acid. 8, 9; Two absorbance readouts were obtained at 405 nm and at 573 nm using a ViewLux high-throughput CCD plate imager (Perkin-Elmer). The 573 to 405 (Read 2 / Read 1) absorbance ratio was used to compute reaction progress.
A general note: Quantitative high-throughput screening tests each substance at several concentrations.
As to `COc1ccccc1-c1nnc(SCC(N)=O)o1`, the Potency entry is “inactive”.
The entry for `Cc1oc(-c2ccccc2)nc1C(=O)NCCCN1CCCC1=O` is “inactive”; for `Cc1scc(-c2ccccc2)[n+]1C` it is 17.8 µM (active); for `N#C/C(=C/c1ccco1)c1nc2ccccc2[nH]1` it is 39.8 µM (active).
As for `Cn1c(C(=O)NCCNC(=O)c2cccc(F)c2)cc2ccccc21`, the Potency result was “inactive”.
For the compound `COc1c(CNCc2cccnc2N2CCOCC2)c(C)nn1C`, the Potency result was “inactive”.
The figure for `C=CC(=O)c1ccc2ccccc2c1` is 17.8 µM (active); for `CCN(CC)S(=O)(=O)c1ccc(Sc2nnc(C)s2)nc1` it is “inactive”.
With `COc1ccc(N2C(=O)C(C)(C)CS2(=O)=O)cc1S(=O)(=O)Nc1ccc(F)c(Cl)c1`, the Potency result is “inactive”.
Consider `CCN1CCN(c2cc3nc(C)n(Cc4ccccc4)c(=O)c3cc2NC(=O)c2ccccc2F)CC1`, for which the Potency result is “inactive”.
As for `O=C(CN1CCN(S(=O)(=O)c2cc(Cl)ccc2Cl)CC1)c1ccc(O)c(O)c1`, the Potency was 1.41 µM (active).
For `O=C(c1cccnc1)N(c1cc2sc(=O)oc2c2ccccc12)S(=O)(=O)c1ccccc1`, the Potency was 15.8 µM (active).
The value for `COc1ccc(C2=C(C)C(=NC(C)C34CC5CC(CC(C5)C3)C4)NS2(=O)=O)cc1` (configuration not stated) was “inactive”; that for `CCOCCCNCc1ccccc1Cl` was “inactive”; that for `O=C(NC1CCNC1)C1CCN(c2nc(-c3ccccc3)nc3c2CCC3)CC1` (configuration not stated) was “inactive”.
As for `Cc1nnc(C(=O)Nc2ccc(C(=O)NCc3ccc4c(c3)OCO4)cc2)s1`, the Potency entry is “inactive”.
Regarding `COc1ccc(NC(=O)CN(C)C(=O)c2nc(-c3ccccc3)oc2C)cc1`, the Potency result was “inactive”.
Regarding `COc1ccc(NC(=O)ON=C2c3ccccc3-c3ccccc32)cc1`, the Potency entry was “inactive”.
Turning to `CC(C)COC(=O)/C(C#N)=C\c1c[nH]c2ccccc12`, the Potency entry was “inactive”.
For the compound `CCCNC(=O)NNC(=O)c1cn(C)c2ccccc12`, the Potency entry is “inactive”.
Regarding `C#CCNC(=O)CC[C@@H]1CNC(=O)[C@@H]2C[C@H](NC(=O)Nc3cccc(Cl)c3)CN12`, the Potency entry is “inactive”.
For the compound `COc1ccc(CCNc2ncnc3c2nnn3Cc2ccccc2)cc1`, the Potency result was “inactive”.
As to `CC/C(=C(/c1ccccc1)c1ccc(OCC[N+](C)(C)C)cc1)c1ccccc1`, the Potency was 44.7 µM (active).
As for `CCCc1c(C)nc(Nc2nc(C)c3ccc(C)cc3n2)[nH]c1=O`, the Potency entry was “inactive”.
As for `Cc1cc(Cl)ccc1NC(=S)NCCCN1CCCC1=O`, the Potency entry is “inactive”.
On to `CC(=O)NC1(C)CCN(Cc2cnc(-c3ccc4c(ccn4C)c3)s2)CC1`, for which the Potency was 39.8 µM (active).
As to `COC(=O)Nc1ncc(CN2CCCCC2)s1`, the Potency entry was “inactive”.
`CC(C)c1ccc(Nc2nnc(SCC(=O)c3nnc(-c4ccccc4)o3)s2)cc1`: the Potency is 39.8 µM (active).
The entry for `NC(=O)[C@@H](Cc1ccccc1)NC(=O)C1=C[C@@H](NS(=O)(=O)c2cccc(C(F)(F)F)c2)[C@@H](O)[C@H](O)C1` is “inactive”; for `COc1ccc2cc(/C=C(/CC(=O)O)c3nc4ccccc4s3)ccc2c1` it is “inactive”; for `COc1ccc(-c2cc(N3CCN(C(=O)Cc4cccc(OC)c4)CC3)n[nH]2)cc1` it is “inactive”.
In the case of `O=c1cc(-c2ccccc2)n2c(SCc3ccccc3)nnc2[nH]1`, the Potency entry was “inactive”.
Take `CCN(CC)S(=O)(=O)c1ccc(NC(=O)CC2c3ccccc3C=CN2C(C)=O)cc1` (configuration not stated): the Potency entry is “inactive”.
The entry for `CC(C)Cn1nc(C(=O)Nc2ccc3nc(N4CCOCC4)sc3c2)c2ccccc2c1=O` is “inactive”; for `COc1ccc(Nc2nc(-c3cccc(OC)c3OC)no2)cc1` it is “inactive”.
With `COC(=O)c1cc(C)nc2c1c(=O)n(Cc1cccc(Cl)c1)c(=O)n2-c1ccccc1`, the Potency result is “inactive”.
Regarding `Cc1ccc2cc(C)c(Nc3cccc(C)c3C)nc2c1`, the Potency entry is “inactive”.
As for `CC(=O)N(c1ccc2oc(=O)sc2c1)S(=O)(=O)c1ccc(C)cc1`, the Potency was 8.91 µM (active).
The value for `CN(C)c1ccc(C=O)s1` was “inactive”.
The entry for `Cc1ccc(N(CC(=O)Nc2cc(C)cc(C)c2)S(=O)(=O)c2cccc3nonc23)cc1` is “inactive”; for `N#CC(C#N)=Cc1ccc(-c2cccc(C(=O)O)c2)o1` it is “inactive”; for `CC(=O)c1c(N2CCOCC2)nc(=S)n(-c2cc(C)ccc2C)c1C` it is “inactive”.
On to `Cc1ccc(-c2csc(C(C#N)=C(O)CN3CCN(C(=O)c4ccco4)CC3)n2)cc1`, for which the Potency is 44.7 µM (active).
Turning to `Cc1cc(C)cc(-n2ccnc2SCC(=O)Nc2nc3ccccc3s2)c1`, the Potency result is “inactive”.
Consider `O=C(Nc1cnc(-c2cccc(Cl)c2)nc1)c1ccc(F)cc1`, for which the Potency result is “inactive”.
For the compound `COCC1CN(C(C)=O)CC12CCN(C(=O)c1n[nH]c(=O)c3ccccc13)CC2` (configuration not stated), the Potency result is “inactive”.
As for `CC(Sc1ccc2c(c1)OCCCO2)C(=O)O` (configuration not stated), the Potency result was “inactive”.
In the case of `CC(=O)OCC1(COC(C)=O)COCC(COC(C)=O)(COC(C)=O)C1=O`, the Potency entry is “inactive”.
In the case of `CCc1ccc(NC2Nc3cc(C)nn3S2)cc1` (configuration not stated), the Potency is 25.1 µM (active).
The value for `COc1ccc(NC(=O)C(c2ccncc2)n2c(=O)c(-c3cc4ccccc4[nH]3)nc3ccccc32)cc1` (configuration not stated) was “inactive”.
The value for `Cc1cc(C)c2sc(NC(=O)c3ccc(S(=O)(=O)N4CCCC4)cc3)nc2c1` was “inactive”.
Consider `COCCN1C(=O)C(=O)/C(=C(/O)c2ccc(S(=O)(=O)N3CCOCC3)cc2)C1c1ccc(OC)c(OC)c1` (configuration not stated), for which the Potency entry was “inactive”.
